21 compounds from PubChem BioAssay can be followed below.

Measured potencies and affinities stand elsewhere. Results filed as inconclusive are left out. Unmarked numbers belong to inactive results. The rule behind the calls is not given here.

One experiment is described as follows: OVCAR-3 cell viability loss – plate reader, dry powder samples, PAX8 inhibitor project, dose response (AID 743044). The note with it: NIH:OVCAR-3 ovarian cancer cell viability; max activity: at 35 µM, active compounds read low unless noted; series mostly up to 50 µM; activity change, negative = cytotoxicity: at the top concentration.
As to `C[C@@H]1CN([C@@H](C)CO)C(=O)Cc2cc(NC(=O)Cc3ccccc3)ccc2O[C@H]1CN(C)Cc1ccc(-c2ccccc2)cc1`, the max activity is -33%.
Take `C[C@H](CO)N1C[C@H](C)[C@H](CN(C)Cc2ccc3c(c2)OCO3)OCCCC[C@H](C)Oc2ccc(NC(=O)Nc3ccc(C(F)(F)F)cc3)cc2C1=O`: the max activity was -20.3% [at 0.26 µM, active compounds read low].
Same read-out and setting: under `COc1ccc(S(=O)(=O)Nc2ccc3c(c2)C(=O)N([C@@H](C)CO)C[C@@H](C)[C@H](CN(C)Cc2ccc(C(F)(F)F)cc2)OCCCC[C@H](C)O3)cc1` stands -37.4%; under `COc1ccccc1S(=O)(=O)N(C)C[C@H]1Oc2cc(C#CCC3CCCC3)ccc2S(=O)(=O)N([C@@H](C)CO)C[C@H]1C`, 9.23% [at 16 µM, active compounds read low].

The next experiment is described as follows: toxicity toward immortalized ovarian surface epithelium – cell-based, plate reader, dry powder samples, cytotoxicity control for PAX8 inhibitor project, dose response (AID 743045).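 Note: 0% = neutral control median and -100% = positive control median; more negative values mean more cell killing.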 The note with it: IOSE-T80 ovarian epithelial cells; series mostly up to 35 µM; activity change, negative = cytotoxicity: at the top concentration.
Consider `COc1cccc(-c2ccc(C3[C@@H]4CN(C(=O)C5CC5)C[C@H]3N4)cc2)c1` (stereo not given in full), for which the “activity change, negative = cytotoxicity” value is -1.12%.
The same measure, in the same setting: under `O=C1CN(S(=O)(=O)Cc2ccccc2)C[C@H]2[C@H](c3ccc(C#Cc4ccc(F)cc4)cc3)[C@H](CO)N12` stands 12.6%.
Same read-out and setting: under `C[C@@H]1CN([C@@H](C)CO)C(=O)Cc2cc(NC(=O)Cc3ccccc3)ccc2O[C@H]1CN(C)Cc1ccc(-c2ccccc2)cc1` stands 9.32%.
Turning to `COc1cccc(C#Cc2ccc([C@H]3[C@@H](CO)N(C(=O)c4ccccn4)[C@H]3C#N)cc2)c1`, the “activity change, negative = cytotoxicity” value was 27.2% [at 16 µM].
On the same count and under the same terms, for `C[C@@H]1CCCCO[C@@H](CN(C)S(=O)(=O)c2ccccc2)[C@H](C)CN([C@H](C)CO)C(=O)c2cc(NC(=O)Nc3ccc(C(F)(F)F)cc3)ccc2O1` the value was -1.27%; for `C[C@H](CO)N1C[C@H](C)[C@H](CN(C)Cc2ccc3c(c2)OCO3)OCCCC[C@H](C)Oc2ccc(NC(=O)Nc3ccc(C(F)(F)F)cc3)cc2C1=O`, -16.1%; for `O=C(C[C@H]1C[C@@H]2c3cc(NS(=O)(=O)c4ccc(F)cc4)ccc3O[C@@H]2[C@@H](CO)O1)N1CCc2ccccc2C1`, -7.86%.
On the same count and under the same terms, for `COc1ccc(S(=O)(=O)N(C)C[C@@H]2OCCCC[C@H](C)Oc3ccc(NS(=O)(=O)c4ccc(Cl)cc4)cc3C(=O)N([C@H](C)CO)C[C@@H]2C)cc1` the value was 12.6%; for `C[C@H](CO)N1C[C@H](C)[C@@H](CN(C)Cc2ccc(C(F)(F)F)cc2)OCCCC[C@H](C)Oc2ccc(NS(=O)(=O)c3ccc(F)cc3)cc2C1=O`, -28.3%.
On the same count and under the same terms, for `COc1ccc(S(=O)(=O)Nc2ccc3c(c2)C(=O)N([C@@H](C)CO)C[C@@H](C)[C@H](CN(C)Cc2ccc(C(F)(F)F)cc2)OCCCC[C@H](C)O3)cc1` the value was 7.55%; for `COc1ccccc1S(=O)(=O)N(C)C[C@H]1Oc2cc(C#CCC3CCCC3)ccc2S(=O)(=O)N([C@@H](C)CO)C[C@H]1C`, 9.55%.
With `COc1ccccc1C#Cc1ccc([C@H]2[C@H](C#N)N(C(=O)C3CC3)[C@H]2CO)cc1`, the “activity change, negative = cytotoxicity” value is -25.2%.
The same measure, in the same setting: under `Cc1ccc(S(=O)(=O)Nc2ccc3c(c2)C(=O)N([C@H](C)CO)C[C@@H](C)[C@@H](CN(C)Cc2ccc(C(F)(F)F)cc2)OCCCC[C@H](C)O3)cc1` stands 34.9%; under `C[C@@H]1CN([C@@H](C)CO)S(=O)(=O)c2ccc(C#Cc3ccccc3F)cc2O[C@H]1CN(C)C(=O)Cc1ccccc1`, 4.53%; under `C[C@H]1CCCCO[C@H](CN(C)S(=O)(=O)c2ccccc2)[C@@H](C)CN([C@@H](C)CO)C(=O)c2cc(NS(=O)(=O)c3ccc(Cl)cc3)ccc2O1`, 50.6%.
On the same count and under the same terms, for `C[C@H](CO)N1C[C@H](C)[C@@H](CN(C)Cc2ccc(C(F)(F)F)cc2)Oc2ccc(NS(=O)(=O)c3ccc(Cl)cc3)cc2CC1=O` the value was 10.8%; for `O=C(C[C@@H]1C[C@@H]2c3cc(NS(=O)(=O)c4ccc(F)cc4)ccc3O[C@@H]2[C@@H](CO)O1)NCc1ccc(Oc2ccccc2)cc1`, 19.1% [at 16 µM].
On to `COc1ccc(S(=O)(=O)Nc2ccc3c(c2)C(=O)N([C@H](C)CO)C[C@H](C)[C@@H](CN(C)S(=O)(=O)c2ccc(Cl)cc2)OCCCC[C@H](C)O3)cc1`, for which the “activity change, negative = cytotoxicity” value is 3.74%.
As for `Cc1ccc(S(=O)(=O)Nc2ccc3c(c2)C(=O)N([C@H](C)CO)C[C@@H](C)[C@H](CN(C)Cc2ccc(C(F)(F)F)cc2)OCCCC[C@H](C)O3)cc1`, the “activity change, negative = cytotoxicity” value is -24.1%.
Take `CCCC#Cc1ccc([C@H]2[C@@H](C#N)N(C(=O)C3CCCCC3)[C@H]2CO)cc1`: the “activity change, negative = cytotoxicity” value is 28.9%.
Turning to `COc1ccc(NC(=O)N2CCCCN3[C@H](C2)[C@@H](c2ccc(C#Cc4ccccc4)cc2)[C@@H]3CO)cc1`, the “activity change, negative = cytotoxicity” value was 13%.
